Only some compounds are listed: those with a hit (about 19% of all), similar ones and a draw of the others.
uPA generation: qHTS for Inhibitors of Cell Surface uPA Generation; 330,000 tested, 0.31% active; cell surface uPA generation assay, qHTS; AID 540303, 2011; Potency, µM (doses to about 38.3 µM), for the others: top-dose activity change, negative = inhibition, usual class: inhibitors; active means well fitted inhibition curve with a large enough effect; inconclusive means small, poorly fitted or top-dose-only effect; inactive means no such curve, though single readings can be large or run the other way; tested in mouse RAW 264.7 cells; further: potency means the concentration at half of the fitted maximal effect; nearly all actives have a fitted effect of over 55% in size
DT40 TDP1 no CPT: qHTS for Inhibitors of human tyrosyl-DNA phosphodiesterase 1 (TDP1): qHTS in cells in absence of CPT | AID 686978, 2013 | Potency, µM (series often up to 46.2 µM), without a hit: at the highest dose activity change, negative = growth inhibition, most hits filed as inhibitors | 420,000 tested, 15% active | DT40 Tdp1-/- hTDP1 cells, no CPT, ATP luminescence, 48 h; further: potency means the concentration at half of the fitted maximal effect; nearly all actives have a fitted effect of over 55% in size
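Readout: luminescence from CellTiter-Glo after 30 min in the dark at RT. Cells: DT40 Tdp1-/- with stable hTDP1, 400/well. Exposure: compounds alone, ≥48 hr, 37 °C.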
IL1B secr inh: qHTS for Inhibitors of Inflammasome Signaling: IL-1-beta AlphaLISA Primary Screen. THP-1 LPS/ATP IL-1B secretion, AlphaLISA, 16 h; stronger effect = lower value. activity change, % at 57.5 µM. 360,000 tested, 4.7% active. AID 743279, 2014; in the data active means activity change below about -50%; inconclusive means mostly about -30% to -49%
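THP-1 cells pretreated 1 hr with compounds (up to 57.5 uM final), then stimulated with LPS (250 ng/mL final) plus ATP (1.25 mM final); secreted IL-1B measured by AlphaLISA after 16 hr, decreased signal indicating inhibition.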
HT1080-NT tox: qHTS for induction of synthetic lethality in tumor cells producing 2HG: qHTS for the HT-1080-NT fibrosarcoma cell line. HT-1080-NT fibrosarcoma viability, CellTiter-Glo ATP luminescence, 48 h. Potency, µM (titrated, usually from 46.1 µM), for the others: top-dose activity, negative = less viability, hits mostly cytotoxic. 360,000 tested, 1.6% active;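 further: NT is the 2HG producing partner of a matched IDH1 knockdown line; potency means the concentration at half of the fitted maximal effect; 0% = DMSO-treated cells and -100% = media-only wells without cells; nearly all actives have a fitted effect of over 55% in size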
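Read-out is CellTiter-Glo luminescence after 10 minutes at room temperature, following 48 hours' compound treatment of HT-1080-NT cells (750 cells/well, RPMI, 5% FBS, 37 degrees C).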
DT40 TDP1 CPT: qHTS for Inhibitors of human tyrosyl-DNA phosphodiesterase 1 (TDP1): qHTS in cells in presence of CPT; chicken DT40 Tdp1-/-;hTDP1 cells + 20 nM CPT, ATP luminescence, 48 h; Potency, µM (top dose mostly 46.2 µM), without a hit: top-dose activity change, negative = growth inhibition, usual class: inhibitors; 420,000 tested, 12% active; further: potency means the concentration at half of the fitted maximal effect; nearly all actives have a fitted effect of over 55% in size
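Chicken DT40 Tdp1-/- cells complemented with human TDP1, 400 cells/well, exposed to compounds plus 20 nM camptothecin for at least 48 h at 37 C; viability read as ATP content by CellTiter-Glo luminescence.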
HT1080 IDH1KD tx: qHTS for induction of synthetic lethality in tumor cells producing 2HG: qHTS for the HT-1080-IDH1KD cell line; HT-1080 IDH1 knockdown viability, ATP luminescence, 48 h; Potency, µM (highest dose often 46.1 µM), inactives show at the highest dose activity, negative = toxicity, most hits filed as cytotoxic; 360,000 tested, 2% active; AID 686971, 2013;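 further: potency means the concentration at half of the fitted maximal effect; 0% = DMSO wells and -100% = cell-free medium wells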
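Knockdown cells (IDH1KD HT-1080) received compounds 2 h after plating at 750 cells/well and were kept 48 h at 37 °C in 5% FBS RPMI. A CellTiter-Glo luminescence read gave % activity for curve fitting.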
An asterisk follows results filed as active; i = inactive; ? = inconclusive; · = no result shown; ! = not active in a repeat. Unless noted, the call rests on the fitted dose curve; in most records, active means well fitted curve in the direction sought with a large enough effect; inconclusive means small, poorly fitted or top-dose-only effect, or another doubt; inactive means no such curve, though single readings can be large; an effect the other way counts as inactive or inconclusive. Unless noted, on the % scale 0 is the no-effect control and ±100 the full control effect.

SMILES	uPA generation	DT40 TDP1 no CPT	IL1B secr inh	HT1080-NT tox	DT40 TDP1 CPT	HT1080 IDH1KD tx
Cc1cccc(NC(=O)C2CCCN(S(=O)(=O)c3c(C)n[nH]c3C)C2)c1 (centres undefined)	·	?	·	·	-6%	·
Cc1ccc(-c2nnc(SCC(=O)c3ccc(Cl)cc3)n2-c2ccccc2)cc1	·	8.2µM*	·	·	4.6µM*	·
c1ccc(Cn2ncc3c(Nc4ccccc4)ncnc32)cc1	-17%	-27%	?	-1%	?	-24%
COC(=O)N1CCC2CC1c1c(Cl)cccc12 (centres undefined)	·	-12%	44	17%	-1%	9%
Cc1ccc(C(=O)c2oc3ccccc3c2NC(=O)c2cc(-c3ccccc3O)n[nH]2)cc1	5%	10µM*	-3	16µM*	26µM*	?
CCCCCCSc1ccc([C@@H]2[C@@H]3C(=O)N(C)C(=O)[C@@H]3[C@]3(C(=O)OC)CCCCN23)cc1	-4%	26µM*	?	?	9.2µM*	?
Cc1ccc(S(=O)(=O)N2CCOCC2)cc1C(=O)Nc1nc(-c2ccccn2)cs1	-9%	4.1µM*	0	-12%	5.2µM*	-27%
COc1ccc2c(c1)-c1nc(-n3ncc(C(=O)NC[C@@H]4CCCN5CCCC[C@H]45)c3C)ncc1CC2	·	9.2µM*	·	·	?	·
Cc1cc(C=C2C(=O)c3ccccc3C2=O)c(C)n1-c1ccc(C(=O)O)cc1	3%	-17%	-56*	0%	-13%	5%
COc1ccc(S(=O)(=O)NCc2ccc(C(=O)NCCN(C)Cc3ccccc3)cc2)cc1	·	21µM*	-20	-28%	18µM*	-15%
Cc1ccc(Cc2c(-c3cccc(Cl)c3)nc3c4ccccc4ccn23)cc1	·	?	34	2%	?	-2%
O=Cc1ccc(-c2cccs2)s1	2%	-9%	32	-5%	-7%	-8%
COc1ccc(NS(=O)(=O)c2ccc(C(=O)N(C)Cc3cccs3)cc2)cc1	-7%	?	14	-11%	?	-4%
Cc1sc2ncnc(N3CCC(C(=O)NNC(=O)COc4ccc(Cl)cc4)CC3)c2c1C	-6%	?	-13	-17%	?	-10%
Cc1cc(C)c2oc(=O)cc(CN3CCCCC3)c2c1	2%	-5%	-9	-2%	-10%	-1%
COc1cc(NC(=O)c2cccs2)c(OC)cc1NC(=O)c1cccs1	-2%	-4%	3	9%	8%	9%
CCCCN(CC)c1ncnc2c1sc1nc(N3CCOCC3)c3c(c12)CCCC3	·	14%	·	·	2%	·
COc1ccc(NC(=O)c2sc(=O)n(Cc3ccc4ccccc4c3)c2C)cc1OC	·	?	-1	-20%	?	?
C=CC[C@H](CC(=O)NCCO)C(=O)NCCOC(=O)[C@@H](CC=C)Cc1ccc(F)cc1	5%	-12%	-3	10%	-3%	0%
O=C(Nc1ncc(Cc2ccc(Cl)cc2Cl)s1)c1ccc([N+](=O)[O-])cc1	-1%	18µM*	-10	-6%	18µM*	-1%
c1ccc2c(C(c3nnnn3-c3ccc4c(c3)OCCO4)N3CCOCC3)ccnc2c1 (centres undefined)	·	-2%	5	12%	3%	-1%
CC1CCN(C(=O)c2[nH]cnc2C(=O)N[C@@H](CCCCNC(=O)OC(C)(C)C)C(=O)OC(C)(C)C)CC1	-2%	?	0	?	?	0%
Cc1ccc(NC(=O)CSc2nncn3c2cc2sccc23)cc1F	·	?	·	·	-1%	·
COc1ccc(N2C(c3cc(OC)cc(OC)c3)=Cc3ccccc3C2CC(C)=O)cc1 (centres undefined)	·	16µM*	32	-24%	?	-28%
COc1ccc(C(=O)Nc2nc3ccccc3s2)c(OC)c1	-18%	21µM*	-14	21µM*	?	21µM*
SMILES	uPA generation	DT40 TDP1 no CPT	IL1B secr inh	HT1080-NT tox	DT40 TDP1 CPT	HT1080 IDH1KD tx
O=C(Nc1ccc(F)cc1F)c1sccc1SCc1cccc(C(F)(F)F)c1	5%	?	-27	10%	?	1%
Cc1ccc(-c2csc(NC(=O)c3cccc([N+](=O)[O-])c3)n2)cc1	-1%	-14%	-1	15%	-10%	-12%
OC1CCN(Cc2cn(Cc3ccccc3)nc2-c2cc3ccccc3o2)CC1	0%	-25%	?	-23%	-9%	-16%
CC1=CC(=C2C(=O)c3ccccc3C2=O)C=C(C)N1Cc1ccco1	-12%	21µM*	-62*	-1%	-22%	-14%
COc1ccc(C(=O)Nc2ccccc2)cc1S(=O)(=O)Nc1ccc(Br)cc1	·	-12%	·	·	-9%	·
COc1ccc(-c2cc(-c3nnc(COC(=O)CC4CC5CCC4C5)o3)c3ccccc3n2)cc1OC (centres undefined)	4%	21µM*	0	-10%	21µM*	-11%
CC(C)Oc1ccc(C(=O)NCCCNC(=O)c2ccccn2)cc1	1%	-31%	-10	6%	-10%	12%
Cc1ccc(-c2noc(-c3nnn(CC(=O)Nc4ccc(C)c(Cl)c4)c3N)n2)cc1	·	-14%	·	·	-28%	·
CCCCN(CC)CCNC(=O)c1cn(-c2ccc(Cl)cc2)c(=O)c2ccccc12	-1%	?	0	-8%	-29%	-20%
COc1ccc(Cl)cc1NC(=O)CN(C)C(=O)CCC(=O)c1cc(C)sc1C	-4%	-46%	-53*	-5%	?	-14%
CC(NS(=O)(=O)c1cc2c3c(c1)CCN3C(=O)CC2)c1ccccc1 (centres undefined)	·	1%	16	4%	-7%	1%
CC(=O)c1cccc(-n2c(=O)c3c4c(sc3n(CC(=O)c3ccc(Cl)cc3)c2=O)CN(C(C)=O)CC4)c1	·	-5%	·	·	-1%	·

Screening results from PubChem.
